Data: PubChem BioAssay (NCI)
Compounds without any hit were thinned out: in the full panel of roughly 79,000, 15% have a hit. Calls of active or inactive are those of the source. No stated cut-off is given here; in the data, active means growth inhibition above about 70%; inactive means the rest.

Key:
[1] = NCI Yeast Anticancer Drug Screen. Data for the rad50 strain (AID 155);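 further: 0% = growth of vehicle-only cultures of the same strain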; conditions: S. cerevisiae rad50 strain growth inhibition; at 50.0 µM; active compounds read high
How it was run: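 Relative growth inhibition (compound vs vehicle) was measured in yeast with a defined repair-gene alteration.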

[2] = NCI Yeast Anticancer Drug Screen. Data for the mec2-1 strain (AID 157); conditions: S. cerevisiae mec2-1 strain, at 50.0 µM, active compounds read high
How it was run: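 Mutant yeast (mec2-1) grown with compound; growth inhibition relative to vehicle control reported.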

[3] = NCI Yeast Anticancer Drug Screen. Data for the sgs1 mgt1 strain (AID 161);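 further: 0% = growth of cultures given vehicle only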; conditions: S. cerevisiae sgs1 mgt1 strain, at 50.0 µM, active compounds read high
How it was run: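 Yeast cells carrying a defined DNA-repair defect were exposed to test compounds. Growth inhibition was measured relative to vehicle-treated controls.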

[4] = NCI Yeast Anticancer Drug Screen. Data for the cln2 rad14 strain (AID 165);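 further: 0% = growth equal to vehicle treated cultures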; conditions: S. cerevisiae cln2 rad14 strain, at 50.0 µM, active compounds read high
How it was run: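 Readout is yeast growth inhibition versus vehicle-treated controls, using a strain with cln2 and rad14 alterations exposed to compound.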

[5] = NCI Yeast Anticancer Drug Screen. Data for the bub3 strain (AID 167); conditions: S. cerevisiae bub3 mutant strain, at 50.0 µM, active compounds read high
How it was run: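 Screening used yeast with an engineered genetic alteration affecting cell cycle control. Compound-exposed cultures were compared with vehicle cultures, and reduced growth was taken as inhibition.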

[6] = NCI Yeast Anticancer Drug Screen. Data for the mlh1 rad18 strain (AID 175); conditions: S. cerevisiae mlh1 rad18 strain growth inhibition; at 50.0 µM; active compounds read high
How it was run: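 Genetically defined yeast (DNA repair-deficient) exposed to compounds; growth inhibition determined relative to vehicle.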

Measured: growth inhibition

N#Cc1c(Cl)cccc1N1CCSCC1
inactive: [1] 1.75% | [2] -20.8% | [3] 15.3% | [4] 18.2% | [5] -0.9% | [6] 0.1%

Cc1ccc2c(c1)c(C)c(C)c(=O)n2C
inactive: [1] 21.2% | [2] -8.7% | [3] -1.5% | [4] 13.2% | [5] 1.9% | [6] 10.1%

CCCCC1SC2=NCCN2C1(O)c1ccc(Cl)cc1 (configuration not stated)
inactive: [1] 14.6% | [2] 3.55% | [3] 28.9% | [4] 18% | [5] 31.3% | [6] 26.5%

Cc1c(-c2ccccc2)[nH]c2ccc(Cl)cc2c1=O
inactive: [1] -7.5% | [2] -30.9% | [3] 28.9% | [4] 2.8% | [5] -5.1% | [6] 6.25%

O=C(O)c1ccc(N=Nc2ccccc2)cc1
inactive: [1] -4.4% | [2] 14.9% | [3] 20.9% | [4] 0.3% | [5] -5.1% | [6] 2.75%

CCCCCCC1OCC(CC)(CC)CO1
inactive: [1] 11.8% | [2] -12.4% | [3] -18.9% | [4] -26.5% | [5] -15.6% | [6] 26.4%

O=C1C2ON3c4ccccc4C(=O)C3(c3ccccc3)C2C(=O)N1c1ccccc1 (configuration not stated)
inactive: [1] -40.9% | [2] -31.3% | [3] -63% | [4] -14.3% | [5] -37% | [6] -49%

CN1CCC(O)(c2ncc(Br)c3ccccc23)CC1
inactive: [1] 17.1% | [2] -7.8% | [3] 24.9% | [4] 10.8% | [5] 11.2% | [6] 39.6%

CC(O)C1NC(=S)N(c2ccccc2)C1=O (configuration not stated)
inactive: [1] 17.4% | [2] 21% | [3] 20.8% | [4] -20.2% | [5] -14.4% | [6] 46%

O=C1C2=Cc3ccccc3CCN2c2ccc([N+](=O)[O-])cc21
inactive: [1] -28.9% | [2] 5.35% | [3] -39.4% | [4] -7% | [5] 1.7% | [6] -24.2%

O=c1[nH]c(=O)n(C2OC(COP(=O)(O)OP(=O)(O)O)C(O)C2O)cc1F (configuration not stated)
inactive: [1] 1.4% | [2] -2.7% | [3] -11.4% | [4] -31.3% | [5] 0.75% | [6] -7%

CC(C)(N)COC(=O)c1ccc([N+](=O)[O-])cc1
inactive: [1] 3.4% | [2] -23.7% | [3] 7.1% | [4] 0.15% | [5] 12.2% | [6] 10.2%

C/C([O-])=C(/c1nc(-c2ccc([N+](=O)[O-])o2)no1)[n+]1cc(C)ccc1C
inactive: [1] 19.3% | [2] 14% | [3] 18.9% | [4] 21.3% | [5] 7.55% | [6] 16.1%

CCOC(=O)CCC(C)(C#N)c1ccccc1 (configuration not stated)
inactive: [1] -2.35% | [2] 0.65% | [3] 2.5% | [4] -9.1% | [5] 5.75% | [6] -0.05%

CNC1C(CO)OC(n2cnc3c(=O)[nH]cnc32)C1O (configuration not stated)
inactive: [1] 12.2% | [2] -6.45% | [3] -11.4% | [4] -9.1% | [5] -9.2% | [6] 13.6%

CCC(=O)C(C)C1=Nc2nnc(CCCCCCCc3nnc4n3C(=O)C(C(C)C(=O)CC)=N4)n2C1=O (configuration not stated)
inactive: [1] -13.7% | [2] 12.3% | [3] 11.8% | [4] -7.4% | [5] -3.05% | [6] -4.35%

CC(C)OC(CCCl)c1ccccc1 (configuration not stated)
inactive: [1] -6.4% | [2] -45.5% | [3] -4.85% | [4] 5.6% | [5] -23.7% | [6] 3.1%

CC(O)COC(C)c1ccccc1 (configuration not stated)
inactive: [1] 9.05% | [2] 0.3% | [3] -0.7% | [4] 5.35% | [5] -6.45% | [6] 2.1%

COc1ccc(OC)c(C(O)P(=O)(c2ccccc2)c2ccccc2)c1 (configuration not stated)
inactive: [1] 12.5% | [2] 1.65% | [3] 31.4% | [4] 12.2% | [5] 27.1% | [6] 27.2%

C=CCOC(=O)C(C#N)C(C)CC(=O)OCC (configuration not stated)
inactive: [1] -5.65% | [2] -1.15% | [3] -22.9% | [4] -0.35% | [5] 5.25% | [6] -5.55%

O=S(=O)(c1ccccc1)n1c2c(c3ccccc31)Cc1ccccc1-2
inactive: [1] -3.75% | [2] 0.75% | [3] -16.9% | [4] -8.4% | [5] -2.1% | [6] -6.55%

CCCCCCCCCC[C@@H](OC(C)=O)[C@@H]1CC[C@@H]([C@@H]2CC[C@@H]([C@@H](O)CC#C/C=C/CCCCCCC[C@@]3(Sc4ccccc4)C[C@H](C)OC3=O)O2)O1
inactive: [1] -27.9% | [2] -8.2% | [3] -16.1% | [4] 4.25% | [5] -15.3% | [6] -12.1%

CCCCCCCCCCCCCCCc1ccc([N+](=O)[O-])c(O)c1
inactive: [1] -2.25% | [2] 33.5% | [3] 7.1% | [4] -8.75% | [5] 51.7% | [6] 35.9%

C/C(=N/NC(=S)Nc1ccccc1Cl)c1cccc(/C(C)=N\NC(=S)Nc2ccccc2Cl)n1
inactive: [1] 39.4% | [2] 16.9% | [3] 39.8% | [4] 6.3% | [5] 32.1% | [6] 24.7%

Clc1ccccc1/C=C(/c1ccccc1)c1ccccn1
inactive: [1] 37.5% | [2] 12.3% | [3] 23.3% | [4] -8.85% | [5] 29.9% | [6] 15.8%

COC(=O)C1C(c2ccccc2)C1(C#N)C#N (configuration not stated)
inactive: [1] -42.5% | [2] 2.55% | [3] -1% | [4] -25.6% | [5] -5.55% | [6] 3.3%

O=[N+]([O-])c1ccc(C[Se]c2ncnc3c2ncn3C2OC(CO)C(O)C2O)cc1 (configuration not stated)
inactive: [1] -15.1% | [2] -7% | [3] 13.6% | [4] -32.2% | [5] 0.6% | [6] -8.35%

Cn1c(COC(=O)Nc2ccccc2)c(COC(=O)Nc2ccccc2)c2ccc3cc(Cl)c(Cl)cc3c21
active: [1] 72.9% | [2] 78.8% | [3] 76.3% | [4] 81.2% | [5] 84.3%
inactive: [6] -44%

O=C(NCCCCCCNC(=O)OCCSCCn1cc(C(=O)NC(=O)OCc2ccccc2)c(=O)[nH]c1=O)OCCSCCn1cc(C(=O)NC(=O)OCc2ccccc2)c(=O)[nH]c1=O
inactive: [1] -21.3% | [2] -23.6% | [3] 2.6% | [4] 2.55% | [5] 15.1% | [6] -9.95%

CC(CN(C)C)N(C)C (configuration not stated)
inactive: [1] -14.7% | [2] -34.5% | [3] -41.6% | [4] -7.75% | [5] -4.6% | [6] 0.15%

COc1cc(/C=C/c2ccccn2)oc(=O)c1
inactive: [1] 5.2% | [2] -6.7% | [3] -2.05% | [4] -14.3% | [5] -12.1% | [6] 7.9%

O=C1Nc2ccccc2/C1=N/N1C(=O)CSC1=S
inactive: [1] 28.6% | [2] 15% | [3] 32.5% | [4] 7.2% | [5] 15.6% | [6] 29.1%

O=C(O)C(F)(F)C(F)(F)C(F)(F)C(F)(F)C(=O)O
inactive: [1] -1.85% | [2] -2.95% | [3] -37.8% | [4] -28.3% | [5] -45.8% | [6] -22.8%

COc1cc2c(cc1OC)C(C(CO)CO)N(CC(O)CCl)CC2 (configuration not stated)
inactive: [1] -25.6% | [2] -16.1% | [3] -26% | [4] -6.65% | [5] -13.9% | [6] -30.8%

CCc1cc(C(C)(C)C)cc(C(C)(C)C)c1O
inactive: [1] 23.6% | [2] 18.4% | [3] -5.75% | [4] 6.05% | [5] 21.4% | [6] 2.2%

O=P(O)(O)OP(=O)(O)OCC1OC(n2cnc3c(=S)nc[nH]c32)C(O)C1O (configuration not stated)
inactive: [1] -2.65% | [2] 3.5% | [3] -5% | [4] -9.2% | [5] 3.55% | [6] 2.85%

CCCCCCCCCCCCCCCCCCCCC1CC(=O)OC1=O (configuration not stated)
inactive: [1] 41.6% | [2] 11.8% | [3] 36.4% | [4] 9.45% | [5] 2.7% | [6] 29.2%
